# Reference: PubChem BioAssay AID431 (Sanford-Burnham Center for Chemical Genomics, 2006)
# In all, about 63,000 compounds went through this assay and about 1,100 (1.7%) were called active. What follows is part of a selection rich in actives, with near analogues and random picks from the rest. Measured potencies and affinities stand elsewhere. A number with no mark means an inactive call.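 Rule for the calls: active = compounds whose percent cytotoxicity in the single-dose primary screen, scaled between solvent and toxic-drug controls, exceeds 50; inactive = the rest.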
# Test: cytotoxicity in KRAS-transformed pancreatic duct cells, primary screen, cell-based, fluorescence, HTS (AID 431);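 note: 0% = DMSO solvent wells and 100% = doxorubicin-treated wells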
# Settings: HPDE-C7K KRASV12 cells, Alamar Blue viability, 48 h; at 10 µM; hits give high values
row,Structure (SMILES),cytotoxicity
1,CCc1nnc(NC(=O)CSc2nnc(COc3ccccc3)n2-c2ccc(C)cc2)s1,2.3%
2,CCCCC(=O)O[C@]1(C(=O)CO)CC[C@H]2[C@@H]3CCC4=CC(=O)CC[C@]4(C)[C@H]3[C@@H](O)C[C@@]21C,-3.2%
3,COc1cc(OC)cc(-c2nnc(SCC(=O)N3c4ccccc4Sc4ccccc43)o2)c1,-24.8%
4,CCc1nc(SCC(=O)c2ccc(C)c(C)c2)n[nH]1,-2.5%
5,COc1ccc(-n2nnnc2-c2cccnc2)cc1,0.7%
6,Cc1cccc(NC(=O)CSc2nnc(-c3ccccc3)n2N)c1C,-15%
7,COC(=O)c1ccc(C)c(NS(=O)(=O)c2ccc(NC(C)=O)cc2)c1,4.5%
8,C=C(C)c1ccc(C(C)(C)NC(=O)NCc2ccco2)cc1,8.8%
9,COc1ccc(C2CC(c3c(O)cc(C)oc3=O)=NCCS2)c(OC)c1 (configuration not stated),69.2% (active)
10,O=C(c1c(Cl)nc2sccn12)N(C(=O)c1c(Cl)nc2sccn12)c1ccc(Cl)cn1,16%
11,O=C(Cc1ccc2c(c1)OCCO2)c1c(O)cc(O)cc1O,62.7% (active)
12,CCOC(=O)N1CCN(c2cc(NCCC(=O)O)c3c4c(onc24)-c2ccccc2C3=O)CC1,61.7% (active)
13,Cc1oc2cc(O)ccc2c(=O)c1Oc1ccccc1,-6.1%
14,COc1ccc(Cl)cc1NC(=O)CN(C(=O)c1ccco1)C1CCCCC1,4.7%
15,CCc1nc(SCC(=O)Nc2cc(C)on2)n[nH]1,-9.6%
16,COc1cc(NC(=O)Nc2cccc(Cl)c2)c(OC)cc1NC(=O)CN1CCCCC1,89.7% (active)
17,CC1CCCN(S(=O)(=O)c2cccc(-c3cn4cccnc4n3)c2)C1 (configuration not stated),-3%
18,Cc1ccc(-c2nnn(CC(=O)N(Cc3cccs3)C(C(=O)NC(C)(C)C)c3ccc(C)o3)n2)o1 (configuration not stated),21.3%
19,Clc1ccccc1CSc1ncccn1,-6%
20,Cc1ccc(NC(=O)CCNS(=O)(=O)c2ccc3c(c2)oc(=O)n3C)cc1,-10.2%
21,Cc1ccc(CNC(=O)CCCn2c(=O)[nH]c3ccccc3c2=O)cc1,-8.5%
22,CCOC(=O)C1CCN(c2ncnc3c2oc2ccc(Cl)cc23)CC1,6.4%
23,O=C(c1nc2nc(-c3ccc(Cl)cc3)cc(C(F)(F)F)n2n1)N1CCOCC1,3.6%

row,Structure (SMILES),cytotoxicity
1,CCC(C)[C@H](NC(=O)NCc1cccs1)C(=O)OC (some centres not stated),7.9%
2,CCc1ccc2[nH]c(=O)c(CN(Cc3ccc4c(c3)OCO4)Cc3nnnn3C3CCCC3)cc2c1,54.8% (active)
3,CCNc1nc(SCC(=O)OC)nc(N2CCOCC2)n1,-13.2%
4,Nc1ncnc2c1ncn2[C@@H]1O[C@H](CO)[C@@H](O)[C@H]1O,-17.3%
5,Cc1cccc(NC(=O)c2oc3c(c2C)C(=O)CC(C)(C)C3)n1,-12.7%
6,Clc1ccc(OCc2nn3c(C4CCCCC4)nnc3s2)cc1,17.1%
7,COc1ccc(-c2nnn(CC(=O)c3ccc4c(c3)OCCO4)n2)cc1OC,0.3%
8,Cc1ccc(SC/C(O)=C(\C#N)c2nc3ccccc3s2)cc1,79.7% (active)
9,CC(C)[C@H](NC(=O)OC(C)(C)C)c1nnc(S(=O)(=O)Cc2c(F)cccc2Cl)o1,-5.9%
10,Cc1ccc(S(=O)(=O)C(C#N)c2nc3ccccc3nc2N2CCCC2)cc1 (configuration not stated),34.2%
11,COC(=O)c1sc(NC(=O)C2CCCO2)c(C(=O)OC)c1C (configuration not stated),19.4%
12,O=C(NCCCN=C1NS(=O)(=O)c2ccccc21)c1ccc(S(=O)(=O)N2CCCCC2)cc1,-14.3%
13,COC(=O)c1ccc(C2/C(=C(\O)c3ccc(OC)c(C)c3)C(=O)C(=O)N2c2cc(C)on2)cc1 (configuration not stated),13.9%
14,COc1ccc(CC(=O)N2CCN(C(=O)Cc3ccc(OC)cc3)CC2)cc1,-6.3%
15,Cc1sc2ncnc(Sc3nnnn3-c3ccccc3)c2c1C,101% (active)
16,CCN(CC)c1ccc(NC(=O)c2cc3ccccc3o2)c(C)c1,-6%
17,O=C(CSc1nnc(-c2ccccn2)n1Cc1ccccc1)N1CCCC1,-3%
18,Brc1ccc2ncnc(Nc3ccc(N4CCOCC4)cc3)c2c1,-4.9%
19,Oc1ccccc1-c1cc(-c2cccc(F)c2)n[nH]1,16.2%
20,CCCc1nc(NCc2ccco2)c(C#N)c2c1COC(C)(C)C2,1.1%
21,Cc1ccc(S(=O)(=O)NCCC(=O)Nc2nnc(C3CC3)s2)cc1C,5.5%
22,CCOC(=O)N1CCC(NC(=O)C2=C(C)C(=O)OC23CCC(C)CC3)CC1 (configuration not stated),-10.3%
23,CCn1c(SCC(=O)c2ccccc2)nnc1-c1cc2cc(Br)ccc2o1,8%

row,Structure (SMILES),cytotoxicity
1,CCOc1ccccc1NC(=O)CSc1nnnn1-c1ccc(C(=O)OC)cc1,0.9%
2,c1ccc(-c2nnc(-c3ccccn3)nn2)nc1,8.9%
3,Cc1ccc2nc(NC3=NCN(Cc4ccco4)CN3)nc(C)c2c1,8.2%
4,CCOC(=O)C1CCN(C(=O)COc2ccc(Br)cc2)CC1,6.3%
5,CC1CCN(C(=O)CSc2nc(N)cc(N)n2)CC1,-11.1%
6,COc1ccc(S(=O)(=O)C(C#N)c2nc3ccccc3nc2N2CCCC(C)C2)cc1 (configuration not stated),60.2% (active)
7,CC(C)c1nc2sc3c(SCC(=O)NCc4ccco4)ncnc3c2c2c1CCC2,7.4%
8,CC1C(=O)C(C)C(c2ccc3c(c2)OCO3)NC1c1ccc2c(c1)OCO2 (configuration not stated),1.3%
9,CCCC(N)CCCCCC(=O)O (configuration not stated),4.3%
10,CCOc1ccc(-c2nnn(CC(=O)Nc3cc(OC)cc(OC)c3)n2)cc1OCC,-1.3%
11,Cn1nnnc1SCc1nc2ccccc2[nH]1,3.7%
12,CSc1nc(N2CCOCC2)c2ccccc2n1,9.1%
13,COc1cccc(-c2nnc(NC(=O)c3ccc(S(=O)(=O)N4CCOCC4)cc3)o2)c1,1%
14,C=Cn1ccnc1P(=S)(c1ccc2c(c1)c1ccccc1n2CC)c1nccn1C=C,63.9% (active)
15,CSc1nc(N)nc(SCC(=O)OC(C)C)c1C#N,-1.2%
16,Cc1nc(NC(=O)c2oc3ccccc3c2C)sc1C(=O)N(C)C,12.9%
17,Cc1c(NC(=O)Nc2cccc(Cl)c2)c(=O)n(-c2ccccc2)n1C,-10.4%
18,COC(=O)c1sc(NC(=O)c2ccco2)nc1C,-3.1%
19,CCN(c1ccccc1)S(=O)(=O)c1ccc(C(=O)Nc2nnc(COC)o2)cc1,44.5%
20,CN(Cc1ccco1)C(=O)Cn1c(=O)oc2cc(S(=O)(=O)NCc3ccccc3)ccc21,13.3%
21,O=C(COc1ccccc1Cl)NCc1ccncc1,-2.3%
22,CC(C)(C)C1CCC2(CC1)C(C#N)=C(SCC(=O)NC1CCCCC1)NC(=O)C2C#N (configuration not stated),54.5% (active)
23,O=C(O)c1cccc(Cn2cc(Br)cn2)c1,-3.7%

row,Structure (SMILES),cytotoxicity
1,Cc1ccc(C)c(Oc2nnnn2-c2ccccc2)c1,-2.3%
2,COc1ccc(CCNC(=O)CSc2nnc(-c3cccc(C)c3)o2)cc1OC,-3.4%
3,CC1CCN(c2nc3c(c(=O)[nH]c(=O)n3C)n2Cc2ccccc2Cl)CC1,8.5%
4,O=C(CN1C(=O)c2ccccc2C1=O)Nc1cccnc1,10.7%
5,Cc1cc(C(=O)CSc2nnc(-c3ccccc3)n2C)c(C)n1C,16.6%
6,O=C(Nc1ccc(S(=O)(=O)NCCc2ccccc2)cc1)c1ccc(Br)o1,15.9%
7,CCn1c(SCC(=O)NCc2ccco2)nc2c1c(=O)n(C)c(=O)n2C,-20.9%
8,COc1cc2c(C#N)c(N3CCOCC3)nc(N)c2c(N)n1,46.6%
9,Cc1ccc2cc(CN(Cc3ccccc3)Cc3nnnn3C3CCCC3)c(=O)[nH]c2c1,56.3% (active)
10,CCN(CC)c1ccc(NC(=O)c2ccco2)c(C)c1,10.7%
11,O=C(Nc1ccccc1F)C1CCCN(S(=O)(=O)c2cccc3cccnc23)C1 (configuration not stated),7%
12,CC(C)(C)NC(=O)CSc1nsc(SCC(=O)NC(C)(C)C)c1C#N,11.8%
13,COC(=O)c1ccccc1NC(=O)CSc1nnnn1C1CCCCC1,0.6%
14,O=C(O)c1ccc(CSc2n[nH]c(-c3ccco3)n2)cc1,-2.9%
15,Cc1cc(=O)oc2c(N)c(O)ccc12,-2.8%
16,COC(=O)c1c(C)[nH]c(C(=O)C(C)Sc2nnc(-c3cc(OC)c(OC)c(OC)c3)o2)c1C (configuration not stated),11.4%
17,Cc1ccc2nc(SCC(=O)O)nc(C)c2c1,-14.7%
18,N#CC1=C(N)n2c(s/c(=C\c3ccco3)c2=O)=C(C#N)C1c1ccco1 (configuration not stated),5.8%
19,CCn1c2ccccc2c2cc(Nc3cc(C)nc4ncnn34)ccc21,74.4% (active)
20,CCc1ccc(Cn2nnc(C(=O)Nc3cccc(C)c3)c2N)cc1,-0.7%
21,COc1ccc(N(CC(=O)Nc2cc(Cl)ccc2OC)S(=O)(=O)c2c(C)noc2C)cc1,77.1% (active)
22,CS(=O)(=O)N(CC(=O)N1CCC(C(N)=O)CC1)c1ccc(Oc2ccccc2)cc1,4.5%
23,CCOC(=O)CSC1=C(C#N)C(c2ccc(Cl)cc2)CC(=O)N1 (configuration not stated),-10.7%
